Several values for one entry are separate records, joined by “and”; a condition that tells them apart may be missing. Equal values may be shown once. The source holds several records for some structures; these can differ, active in one and inactive in another. Activity calls are given as the source filed them. Calls follow the shape of the full dose curve.
% is scaled to controls: 0 for no effect and ±100 for the full control effect.

The nature of the experiment: qHTS assay to identify small molecule agonists of the estrogen related receptor (ERR) signaling pathway from Tox21 library (AID 1224849). Also: nearly all actives have a fitted effect of over 15% in size. To be noted: ERR reporter cell line, ONE-Glo luciferase, 18 h; at 92.4 µM (top of the series). The gist of the method: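 Tox21 compounds tested for ERR agonism in an NTP reporter cell line: 18 h treatment at 37 C, then ONE-Glo luminescence.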
Turning to `CCCCC(CC)COCC1CO1` (stereo unspecified), the activity change, positive = activation was 1.35% (inactive) and -0.071% (inactive).
`Cc1cccc(C(=O)O)c1`: the activity change, positive = activation is 0.909% (inactive) and 9.04% (inactive).
The figure for `O=[N+]([O-])c1ccc2c(c1)Cc1ccccc1-2` is 1.03% (inactive) and -0.93% (inactive); for `CCCCC/C=C/C=C/C=O` it is -1.92% (inactive) and -41.4% (inactive).
`O=c1oc(=O)c2cc3c(=O)oc(=O)c3cc12`: the activity change, positive = activation is 1.24% (inactive) and 2.94% (inactive).
Regarding `Cc1c(OCC(F)(F)F)ccnc1CS(=O)c1nc2ccccc2[nH]1` (stereo unspecified), the activity change, positive = activation is -7.88% (inactive).
For `CCC(C)c1ccccc1O` (stereo unspecified), the activity change, positive = activation was -6.99% (inactive) and 2.48% (inactive).
As for `Nc1ncn([C@@H]2O[C@H](CO)[C@@H](O)[C@H]2O)c(=O)n1`, the activity change, positive = activation was -55.9% (inactive).
The figure for `CCCCOCCOCCOCCO` is -1.73% (inactive); for `CCOC(=O)C(C#N)=C(c1ccccc1)c1ccccc1` it is -34.2% (inactive); for `CC(C(=O)O)c1cccc(C(=O)c2ccccc2)c1` (stereo unspecified) it is 2.6% (inactive).
For `CCC(C)CO` (stereo unspecified) the value was 1.13% (inactive) and -5.81% (inactive).
For `O=C1OC2(c3cc(Br)c(O)c(Br)c3Oc3c2cc(Br)c(O)c3Br)c2c(Cl)c(Cl)c(Cl)c(Cl)c21` the value was -28% (inactive).
In the case of `CC(CCC(=O)O)(c1ccc(O)cc1)c1ccc(O)cc1`, the activity change, positive = activation is 1.54% (inactive) and 1.03% (inactive).
The figure for `C[C@]12CC[C@H]3[C@@H](CCC4=CC(=O)CC[C@@]43C)[C@@H]1CC[C@@H]2C(=O)CO` is -55.9% (inactive); for `Nc1ncnc2nc[nH]c12` it is 111% (active).
Take `CC(C)OB(OC(C)C)OC(C)C`: the activity change, positive = activation is -0.608% (inactive) and 0.13% (inactive).
For `C#C[C@]1(O)CC[C@H]2[C@@H]3CCc4cc(OC)ccc4[C@H]3CC[C@@]21C`, the activity change, positive = activation was -15.3% (inactive).
The figure for `Clc1nc(Cl)c(Cl)c(Cl)c1Cl` is 4.58% (inactive) and 5.62% (inactive); for `CCCC(=O)O` it is 4.22% (inactive) and -0.802% (inactive); for `C=C(C)C(=O)OCCOC(=O)C(=C)C` it is -0.0914% (inactive) and 4.51% (inactive).
The figure for `O=C(c1ccccc1)c1ccccc1O` is -0.602% (inactive) and -1.04% (inactive).
With `CC1=CC2C3CC(C=C3C)C2C1` (stereo unspecified), the activity change, positive = activation is 0.676% (inactive) and -14.6% (inactive).
The figure for `c1ccc2cc(Nc3ccc(Nc4ccc5ccccc5c4)cc3)ccc2c1` is 1.47% (inactive) and 5.2% (inactive).
The figure for `Cn1cnc([N+](=O)[O-])c1Sc1ncnc2nc[nH]c12` is 19.9% (active).
Regarding `O=C(/C=C/c1ccccc1)OCc1ccccc1`, the activity change, positive = activation is 36.2% (active).

These data come from PubChem BioAssay (Tox21).
